Laboratory results as given in PubChem BioAssay AID431 (Sanford-Burnham Center for Chemical Genomics, 2006).
About 1,100 (1.7%) of roughly 63,000 compounds were called active. The entries come from a sample that favours actives as a whole. Entries with a potency or affinity are not part of this list. A number with no mark means an inactive call.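 How the source made its calls: active means compounds whose percent cytotoxicity in the single-dose primary screen, scaled between solvent and toxic-drug controls, exceeds 50; inactive means the rest.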

Assay: viability loss of HPDE-C7K cells – cell-based, fluorescence, HTS, primary screen (AID 431);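 further: 0% = DMSO solvent wells and 100% = doxorubicin-treated wells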
Conditions: HPDE-C7K KRASV12 cells, Alamar Blue viability, 48 h; at 10 µM; stronger effect = higher value

Row | SMILES | cytotoxicity
1 | Clc1ccccc1CN(Cc1ccccc1)c1ncnc2nc[nH]c12 | 115% (active)
2 | Cc1ccc(OCCn2c(C)c(/C=N/n3cnnc3)c3ccccc32)cc1 | 41.7%
3 | Cc1cccn2c(=O)c3cc(C(=O)N4c5ccccc5CC4C)n(C)c3nc12 (stereo not drawn) | 77.7% (active)
4 | COc1cccc(Oc2cnc(N)nc2-c2ccc(OC)cc2O)c1 | 45.2%
5 | COc1cccc(N2CC(O)=C(c3nc4ccccc4c(=O)[nH]3)C2=N)c1 | 28%
6 | COC(=O)c1ccccc1NS(=O)(=O)c1ccc(O)c(C(=O)O)c1 | 19.7%
7 | CC(=O)N[C@H]1C[C@@H]1c1ccccc1 | 6.6%
8 | CCOc1ccccc1C(=O)N1CCN(c2cccc(Cl)c2)CC1 | 65.8% (active)
9 | FC(F)(F)c1ccccc1Nc1nccs1 | 14.9%
10 | CCc1nc2oc3cc(OC)ccc3c(=O)c2c(=O)n1Cc1ccco1 | -11.3%
11 | Fc1cccc(Cl)c1Cn1nnc(-c2ccc3c(c2)OCO3)n1 | -3.6%
12 | Cc1nnc(NC(=O)Nc2cccc(Cl)c2)s1 | 12.5%
13 | COc1ccc(-c2cc(=O)n(-c3nc4ccccc4[nH]3)[nH]2)cc1 | 10.5%
14 | O=C(CCCOc1ccc(Cl)cc1Cl)N1CCN(c2ccccn2)CC1 | 1.2%
15 | CN1CCN(c2ccc(NC(=O)c3ccccc3Br)cc2)CC1 | 2.5%
16 | Cn1nnnc1Sc1ncnc2scc(-c3ccccc3)c12 | 11.1%
17 | CC(=O)c1ccccc1OCCCN1CCCCC1 | 1.2%
18 | CCCC(C(=O)NCc1ccco1)N(C(=O)CNS(=O)(=O)c1ccc(Cl)cc1)C1CCCC1 (stereo not drawn) | 2.5%
19 | CCOC(=O)C1CCCN(c2c(NCc3ccco3)c(=O)c2=O)C1 (stereo not drawn) | 2.5%
20 | CCOC(=O)c1ccc(NC(=O)CCc2nc(-c3ccccc3Cl)no2)cc1 | 76.1% (active)
21 | CCOC(=O)CNC(=O)Nc1cc(C(C)(C)C)nn1-c1ccccc1 | -5.3%
22 | CC(=O)c1cc2c(cc1NC(=O)CSc1nnc(C)s1)OCO2 | 11.3%
23 | CCc1nnc(NC(=O)c2ccc(S(=O)(=O)N3CCCCC3C)cc2)s1 (stereo not drawn) | -7.7%
24 | Cc1cc(-c2csc(N)n2)c(C)n1CCc1ccccc1 | 99.3% (active)
25 | C=COCCNC(=O)C1CC(=O)N(c2ccc(C)cc2)C1 (stereo not drawn) | 13.2%
26 | CCOC(=O)C1=C(C)NC2=C(C(=O)c3ccccc32)C1c1cccnc1 (stereo not drawn) | 12.3%
27 | COc1ccc(/C=N/n2cc(-c3ccc(OC)cc3)nc2N)cc1 | 3.7%
28 | Cc1nnc2sc(-c3cccc(NC(=O)c4ccc(-c5cccc(Cl)c5)o4)c3)nn12 | -2.2%
